HCV inh: qHTS Assay for Inhibitors of Hepatitis C Virus (HCV); Potency, µM (doses to about 41.8 µM), most hits filed as inhibitors; Huh7.5.1 HCVcc-Cre infection, luciferase reporter, 44 h; actives 3.4% (n = 340,000)
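After 44 h co-culture of compound, cells and HCVcc-Cre (~0.5 moi), substrate is added for 15 min at room temperature and luciferase measured over 15 sec. Cells were seeded at 1,000/well and pre-cultured 4 h.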
Pf growth 96h: Primary qHTS for delayed death inhibitors of the malarial parasite plastid, 96 hour incubation; P. falciparum luciferase reporter growth, 96 h; Potency, µM (top dose mostly 28.7 µM), hits mostly inhibitors; actives 6.9% (n = 320,000)
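Cell-based qHTS: luciferase-tagged P. falciparum in erythrocytes (2% hematocrit, 0.05% parasitemia final) incubated with compounds for 96 hours, 37 C, 5% CO2; luciferase detection reagent then added and luminescence measured.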
AMA1 RON2 block: qHTS for Inhibitors of AMA1-RON; Towards Development of Antimalarial Drug Lead: Primary Screen | Plasmodium falciparum AMA1 (3D7) - RON2 peptide interaction | actives 0.2% (n = 360,000) | AlphaScreen AMA1-biotinylated RON2 peptide binding | Potency, µM (highest dose often 58.2 µM), hits mostly inhibitors; also: nearly all actives have a fitted effect of over 45% in size
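AMA1 (3D7) with his tag at 25 nM final met compounds first, then biotinylated RON2 peptide at 25 nM; detection used donor plus acceptor beads, 10 µg/mL apiece, read by AlphaScreen after 30 min at room temperature.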
Pf growth 48h: Primary qHTS for delayed death inhibitors of the malarial parasite plastid, 48 hour incubation; P. falciparum luciferase growth in erythrocytes, 48 h; Potency, µM (highest dose often 28.7 µM), hits mostly inhibitors; actives 5.9% (n = 310,000); AID 504832, 2011
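Parasite viability was followed by luminescence of a genomically integrated firefly luciferase. Cultures held 0.1% parasitemia at 2% hematocrit (final), incubated under 5% CO2 at 37 C.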
Each line names hits and unclear results; the compound was inactive in the other large screens. This is a sample that favours compounds with a hit; in the whole collection about 11% have one here. Calls follow the shape of the dose curve; as a rule, active = well fitted curve in the direction sought with a large enough effect; inconclusive = small, poorly fitted or top-dose-only effect, or another doubt; inactive = no such curve, though single readings can be large; an effect the other way counts as inactive or inconclusive.

O=C(CCSc1ccc(Cl)cc1)N1CCCCCC1	Pf growth 96h 1.04µM
Cc1noc(C)c1C(=O)OCC(=O)/C=C1/N(C)c2ccccc2C1(C)C	HCV inh inconclusive (no result: Pf growth 96h, Pf growth 48h)
O=C(Nc1cc(Cl)cc(Cl)c1)C(c1ccccc1)N1CCCCC1 (stereo not given)	AMA1 RON2 block inconclusive
CCc1nnc(NC(=O)c2cc(Cl)ccn2)s1	Pf growth 96h 5.86µM, Pf growth 48h inconclusive
N#Cc1c(SCC(=O)Nc2nccs2)nc2c(c1-c1ccco1)CCCC2	HCV inh inconclusive
CN(C1CCCCC1)S(=O)(=O)c1ccc(NC(=O)C2CCCCC2)cc1	HCV inh 14.1µM (no result: Pf growth 96h)
COC(=O)[C@@]12C[C@@H](CC(=O)N3CCC(c4ccccc4)CC3)C(=O)N(Cc3cccc4ccccc34)C1=CCC(C)(C)C2	none (no result: HCV inh, Pf growth 96h, Pf growth 48h)
COc1ccc(N=C2S/C(=C\c3ccc(C)s3)C(=O)N2CC(C)C)cc1	Pf growth 96h inconclusive, Pf growth 48h inconclusive
CCCCN(C(=O)c1ccc([N+](=O)[O-])s1)c1c(N)n(CCCC)c(=O)[nH]c1=O	Pf growth 96h inconclusive, Pf growth 48h 10.4µM
COc1ccc(-c2cc(C(F)F)n3ncc(C(=O)N4CCc5ccccc54)c3n2)cc1	HCV inh inconclusive, Pf growth 48h inconclusive
O=C(OCc1ccccc1F)c1cc(S(=O)(=O)N2CCCCC2)ccc1N1CCOCC1	none (no result: HCV inh, Pf growth 96h, Pf growth 48h)
CCOC(=O)c1sc(N2C(=O)C(O)=C(C(=O)c3ccc(C)o3)C2c2cccc([N+](=O)[O-])c2)nc1C (stereo not given)	HCV inh inconclusive, Pf growth 96h 14.7µM
COc1ccc(-n2cc(CN[C@H]3CCCCNC3=O)c(-c3cccc(F)c3)n2)cc1	HCV inh inconclusive, Pf growth 96h inconclusive, Pf growth 48h inconclusive
COc1ccc(S(=O)(=O)Nc2ccc3c(c2)C(=O)N([C@H](C)CO)C[C@H](C)[C@@H](CN(C)C(=O)Nc2ccc(F)cc2)OCCCC[C@H](C)O3)cc1	none (no result: HCV inh, Pf growth 96h, Pf growth 48h)
CC1CCCC(NC(=O)CN(C)CC(=O)Nc2cccc(F)c2)C1C (stereo not given)	HCV inh inconclusive, Pf growth 96h inconclusive, Pf growth 48h inconclusive
CC(C)CNc1c2c(nc3ccccc13)CCC2	HCV inh inconclusive, Pf growth 96h inconclusive, Pf growth 48h 10µM
C/C(=N\NC(=O)C1CCCN(S(=O)(=O)c2ccccc2)C1)c1cccnc1 (stereo not given)	Pf growth 96h 9.3µM
CO[C@H](C(=O)[C@@H](O)[C@@H](C)O)C1Cc2cc3cc(O[C@H]4C[C@@H](O[C@H]5C[C@@H](O)[C@H](O)[C@@H](C)O5)[C@@H](O)[C@@H](C)O4)c(C)c(O)c3c(O)c2C(=O)[C@H]1O[C@H]1C[C@@H](O[C@H]2C[C@@H](O[C@H]3C[C@](C)(O)[C@H](O)[C@@H](C)O3)[C@H](O)[C@@H](C)O2)[C@H](O)[C@@H](C)O1 (stereo not given in full)	Pf growth 96h 0.034µM, Pf growth 48h 0.048µM (no result: HCV inh, AMA1 RON2 block)
COc1cc(CN2CCCCCC2)cc(OC)c1OC	none
COc1cc2oc(=O)cc(-c3ccc(-c4ccc(CO)cc4)cc3)c2c(OC)c1OC	HCV inh inconclusive (no result: Pf growth 96h, Pf growth 48h)
CN(C)C(=O)C1Cc2ccccc2CN1S(=O)(=O)c1ccc(F)cc1 (stereo not given)	Pf growth 96h 4.1µM
COc1ccc(N(C)C(=O)c2cc3c(s2)-c2ccccc2S(=O)(=O)C3)cc1	HCV inh inconclusive, Pf growth 96h inconclusive, Pf growth 48h 2.94µM
CCCCCCOc1ccc(/C(C)=N/NC2=NCCN2)cc1	HCV inh 11.2µM, Pf growth 48h inconclusive
NCCS(=O)(=O)O	Pf growth 96h inconclusive, Pf growth 48h inconclusive
O=C(CN1CCN(C(c2ccccc2)c2ccccc2)CC1)NC(=O)NCc1ccco1	Pf growth 96h 10µM, Pf growth 48h 9.3µM
O=C(Nc1nc(-c2ccc(Cl)s2)cs1)c1cccs1	HCV inh 11.2µM, Pf growth 48h inconclusive
Cn1c(=S)ccc2ccccc21	none
C[C@@H](CNC1CCCCC1)OC(=O)c1ccccc1	Pf growth 96h 2.56µM, Pf growth 48h 2.03µM (no result: HCV inh, AMA1 RON2 block)
COCC(=O)O[C@]1(CCN(C)CCCc2nc3ccccc3[nH]2)CCc2cc(F)ccc2[C@@H]1C(C)C	HCV inh inconclusive, Pf growth 96h 2.39µM, Pf growth 48h 1.51µM
COC(C(=O)C(O)C(C)O)C1Cc2cc3cc(OC4CC(OC5CC(O)C(O)C(C)O5)C(O)C(C)O4)c(C)c(O)c3c(O)c2C(=O)C1OC1CC(OC2CC(OC3CC(O)C(OC)C(C)O3)C(O)C(C)O2)C(O)C(C)O1 (stereo not given)	HCV inh 1µM (no result: Pf growth 96h, Pf growth 48h)

Compound activity as filed in PubChem BioAssay.
